According to PubChem BioAssay AID602262 (National Center for Advancing Translational Sciences (NCATS), 2012):
Active and inactive are the calls of the source. Calls follow the shape of the dose curve; as a rule, active = well fitted curve in the direction sought with a large enough effect; inactive = no such curve, though single readings can be large or run the other way.

experiment: qHTS Assay for Agonists of the Relaxin Receptor RXFP1: V1B SAR; details: HEK293 V1B cells, cAMP TR-FRET, 30 min; series mostly up to 78.1 µM
Excerpt: The relaxin hormone is involved in the variety of biological functions in normal tissues and diseases. The role of relaxin is well-established in female reproduction and parturition, mammary gland and endometrial development, maintenance of myometrial quiescence during pregnancy. Relaxin signaling through its G protein-coupled receptor (GPCR) RXFP1 results in ECM remodeling through regulation of collagen deposition, cell invasiveness, proliferation and overall tissue homeostasis. […] Recombinant human relaxin (rhRlx) is currently being tested in clinical trials as a protective agent in congestive heart failure, in treating severe preeclampsia, and as an anti-fibrotic agent in systemic sclerosis. Upon relaxin binding RXFP1 activation leads to the activation of adenylate cyclase (AC) via Gs. cAMP will activate PKA, which phosphorylates many signaling proteins. Thus, detection of cAMP increase is an easy and reliable indication of relaxin receptor activation. To screen for agonists of the relaxin receptor, a HEK293T cell line stably transfected with RXFP1 was used. RXFP1 activation was assayed by changes in cAMP levels as detected with a time-resolved fluorescence energy transfer (TR-FRET) cAMP detection kit. This assay measures activation of a cell expressing V1B, another GPCR targeted by relaxin, to determine the selectivity of compounds for RXFP1. NIH Chemical Genomics Center [NCGC] NIH Molecular Libraries Probe Production Centers Network [MLPCN] MLPCN Grant: R03 MH085705-01A1 Assay Submitter (PI): Alexander Agoulnik
This is a cell-based assay for cAMP second messenger response to screen for agonists of the RXFP2 receptor. The assay was conducted in the presence of a PDE4 inhibitor (Ro 20174). The cells were lysed and the cAMP levels were measured with a TR-FRET cAMP kit. Presence of cAMP in the cell lysate disrupts binding between the cryptate-labeled anti-cAMP and d2-labeled cAMP pair, leading to a decrease in the TR-FRET signal. Data were normalized to the controls for basal activity (buffer only) and 100% activity (29 nM porcine relaxin). The EC50 values were determined from concentration-response data modeled with the standard Hill equation 1536-well assay protocol for the HEK293 V1B cAMP assay: (1) Add 3 ul HEK293 RXFP2 cell culture. 2000 cells/well in DMEM/F12, 10% FBS, 1x Pen/Strep (dispensed offline with MultiDrop Combi). (2) Incubate 16-24 hr at 37C, 5% CO2. (3) Add 1 ul 400uM Ro20174 in DPBS, 0.05% BSA, 0.005% Tween 20. (3) Add 23 nl compounds in DMSO solution. Final concentration was 0.5 - 58 uM. (4) Incubate 30 min at 37C, 5% CO2. (5) Add 1 ul cAMP-d2 in lysis buffer (HTRF cAMP HiRange kit, CisBio). (6) Add 1 ul anti-cAMP antibody-cryptate in lysis buffer (HTRF cAMP HiRange kit, CisBio). (7) Incubate 30 min at room temperature. (6) Detect the assay plate in a ViewLux plate reader (PerkinElmer) with Ex=320 nm, Em1=615 nm and Em2=665 nm. Keywords: relaxin, RXFP1, RXFP2, G-protein coupled receptor, cAMP, agonist, high throughput screening, MLSMR, MLSCN, NIH Roadmap, qHTS and NCGC

| Structure (SMILES) | outcome |
| --- | --- |
| O=C(Cc1ccccc1)Nc1ccccc1C(=O)Nc1cccc(C(F)(F)F)c1 | inactive |
| O=C(Nc1ccccc1C(=O)Nc1cccc(C(F)(F)F)c1)c1cccnc1 | inactive |
| CC(C)(C)c1cccc(NC(=O)c2ccccc2NC(=O)C2CCCCC2)c1 | inactive |
| O=C(Nc1cccc(-c2cccc(C(F)(F)F)c2)c1)c1ccccc1NC(=O)C1CCCCC1 | inactive |
| O=C(Nc1cccc(Br)c1)c1ccccc1NC(=O)C1CCCCC1 | inactive |
| COc1ccccc1CNc1ccccc1C(=O)Nc1cccc(C(F)(F)F)c1 | inactive |
| CCCCC(=O)Nc1ccccc1C(=O)Nc1cccc(C(F)(F)F)c1 | inactive |
| COc1ccccc1C(=O)N(C)c1ccccc1C(=O)Nc1cccc(C(F)(F)F)c1 | inactive |
| O=C(Nc1cccc(C(F)(F)F)c1)c1ccccc1NC(=O)c1ccccc1OC(F)(F)F | inactive |
| O=C(Nc1ccccc1)c1ccccc1NC(=O)C1CCCCC1 | inactive |
| CC(C)Oc1ccccc1C(=O)Nc1ccccc1C(=O)Nc1cccc(C(F)(F)F)c1 | inactive |
| O=C(Nc1cccc(C(F)(F)F)c1)c1ccccc1NC(=O)C1CCCC1 | inactive |
| O=C(NCc1ccco1)c1ccccc1NC(=O)c1ccccc1NC(=O)C1CCCCC1 | inactive |
| COc1ccccc1C(=O)Nc1ccccc1C(=O)Nc1cccc(SC(F)(F)F)c1 | inactive |
| COCCOc1ccccc1C(=O)Nc1cccc(C(F)(F)F)c1 | inactive |
| CCOc1ccccc1C(=O)Nc1ccccc1C(=O)Nc1cccc(S(=O)(=O)C(F)(F)F)c1 | inactive |
| CCOc1ccccc1C(=O)Nc1cnccc1C(=O)Nc1cccc(S(=O)(=O)C(F)(F)F)c1 | inactive |
| O=C(NCc1cccc(C(F)(F)F)c1)c1ccccc1NC(=O)C1CCCCC1 | inactive |
| O=C(Nc1cccc(C(F)(F)F)c1)c1ccccc1NC(=O)C1CCC1 | inactive |
| CCOc1ccccc1C(=O)Nc1ncccc1C(=O)Nc1cccc(S(=O)(=O)C(F)(F)F)c1 | inactive |
| Cc1ccccc1NC(=O)c1ccccc1NC(=O)C1CCCCC1 | inactive |
| O=C(Nc1cccc(F)c1)c1ccccc1NC(=O)C1CCCCC1 | inactive |
| O=C(Nc1cccc(S(=O)(=O)C(F)(F)F)c1)c1ccccc1NC(=O)c1ccccc1OCC(F)(F)F | inactive |
| CCSc1ccccc1C(=O)Nc1ccccc1C(=O)Nc1cccc(S(=O)(=O)C(F)(F)F)c1 | inactive |
| COc1ccccc1-c1ccccc1C(=O)Nc1cccc(C(F)(F)F)c1 | inactive |
| COc1ccccc1C(=O)Nc1ccc(C(=O)Nc2cccc(C(F)(F)F)c2)cc1 | inactive |
